Most compounds without a hit are left out; they make up all but 2.9% or so of the library.
pPAFAH FP inh – pPAFAH enzyme inhibitors, primary screen, biochemical, fluorescence polarization, human; recombinant pPAFAH, FP-rhodamine probe fluorescence polarization; inhibition, % at 3.39 µM; 330,000 tested, 1.5% active; AID 463082, 2010;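 active = inhibition above the mean inhibition across the screen plus 3 SD, cut at about 25% in these data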;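 note: inhibitors block binding of the rhodamine activity-based probe so polarization drops; 0% = enzyme with DMSO and 100% = wells lacking pPAFAH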
LYPLA2 counter – LYPLA2 inhibitors, primary screen, counter-screen for PME1 inhibitor project, biochemical, fluorescence polarization, FP-Rh probe ABPP. Acyl-protein thioesterase 2 (Homo sapiens), O95372. inhibition, % at 5.9 µM. recombinant LYPLA2. 320,000 tested, 0.38% active;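 active = inhibition above the screen-wide mean plus 3 SD, limit set per campaign, cut at about 26% in these data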;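 note: 0% = LYPLA2 with DMSO and 100% = wells lacking LYPLA2 enzyme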
PAFAH1B2 FP inh – PAFAH1B2 enzyme inhibitors, primary screen, biochemical, fluorescence polarization, human | AID 492953, 2010 | inhibition, % at 3.39 µM | Platelet-activating factor acetylhydrolase IB subunit alpha2 (Homo sapiens), P68402 | recombinant PAFAH1B2, FP-rhodamine activity probe | 340,000 tested, 1.2% active;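 active = inhibition above the mean of all tested compounds plus 3 SD, cut at about 24% in these data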;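 note: 0% = enzyme with DMSO and 100% = wells lacking PAFAH1B2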
Target sequence (P68402 whole entry, looked up): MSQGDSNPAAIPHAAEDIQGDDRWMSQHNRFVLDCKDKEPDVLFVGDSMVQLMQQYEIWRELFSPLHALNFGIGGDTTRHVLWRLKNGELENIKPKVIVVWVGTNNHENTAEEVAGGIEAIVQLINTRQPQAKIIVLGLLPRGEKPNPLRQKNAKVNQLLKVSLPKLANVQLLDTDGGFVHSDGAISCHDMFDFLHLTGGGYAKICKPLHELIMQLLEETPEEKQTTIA
PAFAH2 inh – PAFAH2 enzyme inhibitors, primary screen, biochemical, fluorescence polarization, human | Platelet-activating factor acetylhydrolase 2, cytoplasmic (Homo sapiens), Q99487 | recombinant PAFAH2, FP-rhodamine activity probe | inhibition, % at 3.39 µM | 340,000 tested, 0.99% active | AID 492956, 2010;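 active = inhibition above the mean over all tested compounds plus 3 SD, cut at about 30% in these data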;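 note: inhibitors block probe labeling of enzyme so polarization drops; 0% = enzyme with DMSO and 100% = wells lacking PAFAH2 protein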
LYPLA1 counter – LYPLA1 inhibitors, primary screen, counter-screen for PME1 inhibitor project, biochemical, fluorescence polarization, FP-Rh probe ABPP; recombinant LYPLA1; inhibition, % at 5.9 µM; 320,000 tested, 0.16% active;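 active = inhibition above the mean of all tested compounds plus 3 SD, set per campaign, cut at about 14% in these data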;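 note: inhibitors block serine hydrolase probe labeling of LYPLA1 so polarization falls; 0% = enzyme with DMSO and 100% = wells lacking LYPLA1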
PAFAH1B3 inh – PAFAH1B3 enzyme inhibitors, primary screen, biochemical, fluorescence polarization, human; recombinant PAFAH1B3, FP-rhodamine probe; inhibition, % at 3.39 µM; 340,000 tested, 0.28% active; AID 492972, 2010;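 active = inhibition above the screen-wide average of all tested compounds plus 3 SD, cut at about 25% in these data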;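 note: 0% = enzyme with DMSO only and 100% = wells lacking PAFAH1B3 protein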
Target sequence (Q15102 whole entry, looked up): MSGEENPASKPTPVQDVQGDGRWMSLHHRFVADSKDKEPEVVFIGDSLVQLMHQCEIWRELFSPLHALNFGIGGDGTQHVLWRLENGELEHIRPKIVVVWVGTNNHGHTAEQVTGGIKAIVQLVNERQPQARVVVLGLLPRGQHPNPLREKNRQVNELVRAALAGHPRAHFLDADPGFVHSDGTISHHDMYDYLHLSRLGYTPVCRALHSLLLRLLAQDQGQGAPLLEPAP
PAFAH2 FP conf – PAFAH2 enzyme inhibitors, confirmation, biochemical, fluorescence polarization, human; recombinant PAFAH2, FP-rhodamine activity probe; 2,300 tested, 65% active; inhibition, % at 3.39 µM; shares compounds with PAFAH2 inh;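 active = mean inhibition over three repeats above a set limit taken from the earlier primary screen, cut at about 30% in these data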;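 note: inhibitor blocks binding of rhodamine activity probe so polarization falls; 0% = enzyme with DMSO and 100% = wells lacking PAFAH2 protein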
* hit, by the source's call; . = not tested or not shown.

SMILES	pPAFAH FP inh	LYPLA2 counter	PAFAH1B2 FP inh	PAFAH2 inh	LYPLA1 counter	PAFAH1B3 inh	PAFAH2 FP conf
CCOC(=O)c1c(-c2ccc(OC)cc2)csc1/N=C/C1C(=O)CCCC1=O	-6	-12	-2	-14	-8	2	.
Clc1cccc(CSc2ncn(-c3ccccc3)n2)c1	9	3	3	4	-2	7	.
O=C(COC(=O)c1ccc(F)cc1F)Nc1cc(S(=O)(=O)N2CCOCC2)ccc1Cl	.	.	3	34*	.	11	20
CCNc1ccc(C(=O)OCC(=O)NC(=O)NCC(C)C)cc1[N+](=O)[O-]	0	5	3	33*	5	8	27
O=C(Oc1ccc2ccccc2c1)C1CCC1	.	.	17	11	.	14	.
O=C(COC(=O)c1cccs1)NCc1ccco1	11	2	0	45*	3	6	29
Cc1cc(NCCN2CCOCC2)n2nc(C)c(-c3ccccc3)c2n1	3	-2	-4	-8	-3	3	.
O=C(CNC(=O)c1ccncc1)N/N=C/c1cc(Br)ccc1O	0	-1	8	3	4	11	.
Cc1ccc(C)c(S(=O)(=O)N(C)c2ccc(OC(=O)C3CCN(C(=O)Nc4ccccc4)CC3)cc2)c1	.	.	-1	32*	.	4	17
O=c1oc(-c2ccccc2)nc2ccsc12	1	-8	-4	44*	-8	4	30*
CN(C)c1ccccc1C(=O)N1CCCC(Nc2ccc(F)cc2)C1 (stereo unspecified)	4	7	7	-9	7	6	.
NC(=O)[C@@H]1CCCCNc2c(I)cc([N+](=O)[O-])cc2C(=O)N[C@@H](CCC(=O)O)C(=O)N[C@@H](CO)C(=O)N1	21	-3	1	25	2	2	.
Cc1cc(C(=O)OCC(=O)Nc2ccccc2)c(C)o1	4	-2	0	78*	-1	5	74*
CCOC(=O)c1c(C)[nH]c(O)c1C=Nc1ccc(Cl)cc1	9	1	4	-5	4	-2	.
CCc1ccc(/C=C2\Oc3c(ccc(O)c3CN3CCN(CCO)CC3)C2=O)cc1	2	4	-1	58*	-1	0	39*
COc1cc(Cl)c(C)cc1NC(=O)COC(=O)c1ccc(CN2CCCC2=O)cc1	9	1	-6	43*	1	0	23
COc1cccc2sc(Nc3nnc(-c4ccc(F)cc4)o3)nc12	18	-2	11	65*	-3	15	20
Oc1ccccc1C=NNC(=S)Nc1ccc(F)cc1	.	.	7	28	.	10	.
O=C(Nc1ccccc1)c1ccccc1NS(=O)(=O)c1ccc(Cl)s1	7	3	20	71*	-3	3	75*
O=C(c1ccc2c(c1)OCO2)C1CCCN(Cc2cn[nH]c2-c2cccc(F)c2)C1 (stereo unspecified)	0	-3	2	5	-2	1	.
O=C(NCCc1cccs1)C1CC(c2ccccc2F)=NO1 (stereo unspecified)	1	-3	5	-4	-7	3	.
CCOC(=O)C1CCN(S(=O)(=O)c2ccc(C)cc2)CC1	-6	0	10	3	0	9	.
O=c1cc(-c2ccccc2)[nH]n1-c1nc2ccccc2s1	15	-13	3	42*	-12	17	47*
COc1ccc(-c2cc(C(F)(F)F)nc(SCc3cccc(C(=O)O)c3)n2)cc1	8	12	0	-3	0	-4	.
CC1=NN(C(N)=S)C(=O)C1N=Nc1ccc(O)cc1 (stereo unspecified)	.	.	3	5	.	1	.
SMILES	pPAFAH FP inh	LYPLA2 counter	PAFAH1B2 FP inh	PAFAH2 inh	LYPLA1 counter	PAFAH1B3 inh	PAFAH2 FP conf
O=C(NC(=S)NNC(=O)c1ccccc1O)c1ccccc1	9	-4	5	31*	0	11	24
CN1OC[C@@H]2CN(S(=O)(=O)c3ccccc3)[C@H](c3cccc(Br)c3)C[C@@H]21	.	.	14	8	.	11	.
C=CCOc1c2ccc(C(=O)NCCc3ccc(C)cc3)cc2nn1C	2	-4	8	3	1	0	.
Cc1ccc(C(C(=O)NCc2ccc(F)cc2)N(C(=O)c2csnn2)C2CC2)cc1 (stereo unspecified)	4	6	5	-11	-1	11	.
O=C(COC(=O)C1CC2CCCC(C1)C2=O)NC1CCCCC1 (stereo unspecified)	2	-3	1	63*	0	6	55*
Cc1ccc(N=C2C(=O)Nc3ccccc32)cc1	9	-3	3	0	-4	9	.
Cc1nn(-c2ccc(F)cc2)c(Cl)c1/C=C(\CC(=O)O)c1nc2ccccc2s1	17	11	4	6	-2	-2	.
CS/C(N)=N/N=C/c1cc(Br)cc(Br)c1O	18	-3	6	63*	0	2	43*
CC(C)(C)C1CCC(=NOC(=O)c2ccc(F)cc2)CC1 (stereo unspecified)	5	-4	5	81*	-7	6	84*
COc1cc(OC)c(C(=O)OCC(=O)NC2CCCC2)cc1OC	8	-4	5	52*	-5	2	39*
CCN(CC)c1ccc(C(=O)Nc2cccc(F)c2)cc1	15	3	3	38*	-2	1	42*
CC(C)(C)c1[nH]nc2c1C(c1cccnc1)C(C#N)=C(N)O2 (stereo unspecified)	3	-1	6	-4	-2	7	.
Cc1cc(C)cc(NC(=O)COC(=O)c2ccc3c(c2)OCCO3)c1	1	-2	1	72*	-2	5	77*
Cc1ccc(C(=O)OCC(=O)Nc2ccc(F)c(Cl)c2)o1	7	5	1	85*	1	3	75*
Cc1ccc(N2C(=O)c3ccccc3C2C(=O)c2cc(C)ccc2O)cc1 (stereo unspecified)	13	-8	-3	-5	-3	-8	.
O=C(O)CCC(=O)Nc1ccc(C(=O)OCC(=O)c2ccc(Cl)cc2)cc1	3	-1	4	42*	-3	7	28
Oc1ccccc1/C=N/NC(=S)NC1CC2C=CC1C2 (stereo unspecified)	20	3	9	57*	0	12	30
O=C(CCN1C(=O)/C(=C/c2ccc(F)cc2)SC1=S)Nc1cc([N+](=O)[O-])ccc1O	5	4	6	65*	-3	8	69*
O=C(CSc1ccc(Cl)cc1)Nc1ccccc1Oc1ccccc1	7	7	9	-7	-1	9	.
